# Reference: PMC7862700, “An all-to-all approach to the identification of sequence-specific readers for epigenetic DNA modifications on cytosine”
# Experiments:
# Experiment in all cases: DAPPL (digital affinity profiling via proximity ligation, sequencing); 10 mM Tris-HCl pH 7.5, 50 mM NaCl, 1 mM DTT, 4% glycerol, room temperature, 30 min; GST-TFs on glutathione beads, 16-mer random dsDNA library, 0.1% formaldehyde crosslink after washing; high values mean tight binding
# Settings in all cases: protein: recombinant; tags: N-terminal GST; dsDNA, one strand shown
# [1] = target: T1, FEV (Homo sapiens, UniProt Q99581 1-238)
# T1 sequence: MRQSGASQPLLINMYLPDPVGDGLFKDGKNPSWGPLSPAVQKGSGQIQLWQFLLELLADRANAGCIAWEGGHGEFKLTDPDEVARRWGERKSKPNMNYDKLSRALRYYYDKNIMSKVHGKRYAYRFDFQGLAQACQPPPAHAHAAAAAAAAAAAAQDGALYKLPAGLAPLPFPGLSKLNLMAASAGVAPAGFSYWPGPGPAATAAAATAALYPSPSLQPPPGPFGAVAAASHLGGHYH
# Procedure, shortened: (§1)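 Sequencing on an Illumina NextSeq500 followed washing, crosslinking with 0.1% formaldehyde, proximity ligation (BsaI/T4 ligase, 1 h, 37 °C) and PCR amplification of pools that had been incubated for 30 min at room temperature with 200 nmole of a random double-stranded 16-mer DNA library in Tris/NaCl/DTT/glycerol buffer. Each pool held DNA-barcoded human transcription factors, expressed in yeast as GST fusions and captured on glutathione beads, plus a tag-only sample. Binding signal is a hexamer's read frequency for a factor divided by its frequency in the tag-only sample.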
# [2] = target: ETV5 (Homo sapiens, UniProt P41161 1-510)
# Chain of ETV5 (P41161 whole entry): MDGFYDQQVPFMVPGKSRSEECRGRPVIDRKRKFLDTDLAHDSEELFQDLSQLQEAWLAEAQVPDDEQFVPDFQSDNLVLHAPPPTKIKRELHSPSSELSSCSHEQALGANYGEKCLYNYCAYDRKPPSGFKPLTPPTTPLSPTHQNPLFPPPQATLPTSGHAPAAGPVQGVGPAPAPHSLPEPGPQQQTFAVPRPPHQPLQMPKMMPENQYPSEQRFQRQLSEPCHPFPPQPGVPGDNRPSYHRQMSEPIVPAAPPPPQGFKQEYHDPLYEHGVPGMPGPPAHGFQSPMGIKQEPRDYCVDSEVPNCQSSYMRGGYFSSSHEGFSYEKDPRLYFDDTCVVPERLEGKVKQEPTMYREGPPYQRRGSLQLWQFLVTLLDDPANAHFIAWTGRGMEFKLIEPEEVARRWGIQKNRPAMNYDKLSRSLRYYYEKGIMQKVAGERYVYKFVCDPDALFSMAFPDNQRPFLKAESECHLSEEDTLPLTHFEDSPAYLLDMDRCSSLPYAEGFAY
# Procedure, shortened: as §1
# [3] = target: T2, SPIC (Homo sapiens, UniProt Q8N5J4 1-248)
# T2 sequence: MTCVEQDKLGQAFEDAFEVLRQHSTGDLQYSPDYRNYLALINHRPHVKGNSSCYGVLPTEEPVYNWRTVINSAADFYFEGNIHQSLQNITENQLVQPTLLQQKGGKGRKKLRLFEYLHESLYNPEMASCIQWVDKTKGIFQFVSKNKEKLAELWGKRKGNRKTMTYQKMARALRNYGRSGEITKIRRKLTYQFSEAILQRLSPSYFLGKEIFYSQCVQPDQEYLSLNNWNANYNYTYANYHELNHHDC
# Procedure, shortened: as §1
# [4] = target: ELF4 (Homo sapiens, UniProt Q99607 1-663)
# Chain of ELF4 (Q99607 whole entry): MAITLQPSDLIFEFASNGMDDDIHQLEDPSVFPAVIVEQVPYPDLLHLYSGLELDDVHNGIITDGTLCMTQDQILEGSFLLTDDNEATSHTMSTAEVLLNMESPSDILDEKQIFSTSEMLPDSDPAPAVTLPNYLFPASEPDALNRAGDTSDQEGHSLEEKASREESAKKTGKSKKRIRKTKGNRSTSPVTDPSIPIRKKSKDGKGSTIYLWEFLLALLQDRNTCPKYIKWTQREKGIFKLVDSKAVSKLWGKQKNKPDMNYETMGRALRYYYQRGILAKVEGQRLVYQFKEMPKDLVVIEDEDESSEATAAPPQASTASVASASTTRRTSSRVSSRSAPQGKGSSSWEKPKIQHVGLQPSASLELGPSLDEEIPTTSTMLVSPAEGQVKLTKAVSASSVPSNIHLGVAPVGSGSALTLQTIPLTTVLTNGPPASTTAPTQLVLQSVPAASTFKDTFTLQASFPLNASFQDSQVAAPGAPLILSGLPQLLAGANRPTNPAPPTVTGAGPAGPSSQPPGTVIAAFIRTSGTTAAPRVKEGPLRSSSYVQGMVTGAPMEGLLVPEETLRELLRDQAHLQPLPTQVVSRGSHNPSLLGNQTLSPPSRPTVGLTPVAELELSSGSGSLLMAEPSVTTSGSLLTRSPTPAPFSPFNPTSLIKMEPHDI
# Procedure, shortened: as §1
# [5] = target: T3, ELK4 (Homo sapiens, UniProt P28324-2 1-405)
# T3 sequence: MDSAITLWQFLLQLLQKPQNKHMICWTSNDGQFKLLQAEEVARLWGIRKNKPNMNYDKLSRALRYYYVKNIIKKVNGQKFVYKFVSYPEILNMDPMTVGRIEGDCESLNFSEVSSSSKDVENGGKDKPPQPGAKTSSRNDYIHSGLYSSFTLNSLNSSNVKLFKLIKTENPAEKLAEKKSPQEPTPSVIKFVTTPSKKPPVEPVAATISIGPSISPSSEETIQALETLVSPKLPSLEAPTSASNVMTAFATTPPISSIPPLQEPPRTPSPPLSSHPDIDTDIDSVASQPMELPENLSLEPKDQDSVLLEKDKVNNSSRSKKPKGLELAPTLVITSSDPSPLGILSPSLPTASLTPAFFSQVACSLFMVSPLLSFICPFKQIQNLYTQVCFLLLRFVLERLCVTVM
# Procedure, shortened: as §1
# [6] = target: T4, ETV2 (Homo sapiens, UniProt O00321 1-342)
# T4 sequence: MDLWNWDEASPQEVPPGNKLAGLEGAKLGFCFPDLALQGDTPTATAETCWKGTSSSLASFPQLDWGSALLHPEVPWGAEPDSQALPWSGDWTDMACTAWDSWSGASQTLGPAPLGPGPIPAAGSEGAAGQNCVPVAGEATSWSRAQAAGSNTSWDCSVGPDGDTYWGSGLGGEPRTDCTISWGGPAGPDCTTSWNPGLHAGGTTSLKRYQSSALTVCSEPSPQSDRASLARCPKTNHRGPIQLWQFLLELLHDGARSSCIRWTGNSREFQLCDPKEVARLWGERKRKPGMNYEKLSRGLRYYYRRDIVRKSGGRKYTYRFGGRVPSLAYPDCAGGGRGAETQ
# Procedure, shortened: as §1
# [7] = target: T5, ELF3 (Homo sapiens, UniProt P78545 1-371)
# T5 sequence: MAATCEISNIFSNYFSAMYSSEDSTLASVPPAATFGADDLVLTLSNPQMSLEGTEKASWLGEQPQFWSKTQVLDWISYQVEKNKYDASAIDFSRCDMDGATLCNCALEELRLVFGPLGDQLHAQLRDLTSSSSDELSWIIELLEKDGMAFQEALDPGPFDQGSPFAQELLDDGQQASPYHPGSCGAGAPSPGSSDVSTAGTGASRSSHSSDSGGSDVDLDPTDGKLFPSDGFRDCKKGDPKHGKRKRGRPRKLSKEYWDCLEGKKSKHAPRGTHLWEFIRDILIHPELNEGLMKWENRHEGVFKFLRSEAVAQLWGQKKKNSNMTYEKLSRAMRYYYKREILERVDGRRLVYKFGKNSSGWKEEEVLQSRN
# Procedure, shortened: as §1
# [8] = target: CRX (Homo sapiens, UniProt O43186 1-299)
# Chain of CRX (O43186 whole entry): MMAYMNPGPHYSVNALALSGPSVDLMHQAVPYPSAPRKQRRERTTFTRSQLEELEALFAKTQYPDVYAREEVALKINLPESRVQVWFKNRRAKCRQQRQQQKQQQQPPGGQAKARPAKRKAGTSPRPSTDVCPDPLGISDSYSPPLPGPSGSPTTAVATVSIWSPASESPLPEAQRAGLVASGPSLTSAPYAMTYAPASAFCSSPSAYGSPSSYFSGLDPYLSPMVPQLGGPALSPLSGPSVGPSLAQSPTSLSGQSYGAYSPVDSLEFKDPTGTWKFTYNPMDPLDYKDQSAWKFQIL
# Procedure, shortened: as §1
# [9] = target: ETV1 (Homo sapiens, UniProt P50549 1-477)
# Chain of ETV1 (P50549 whole entry): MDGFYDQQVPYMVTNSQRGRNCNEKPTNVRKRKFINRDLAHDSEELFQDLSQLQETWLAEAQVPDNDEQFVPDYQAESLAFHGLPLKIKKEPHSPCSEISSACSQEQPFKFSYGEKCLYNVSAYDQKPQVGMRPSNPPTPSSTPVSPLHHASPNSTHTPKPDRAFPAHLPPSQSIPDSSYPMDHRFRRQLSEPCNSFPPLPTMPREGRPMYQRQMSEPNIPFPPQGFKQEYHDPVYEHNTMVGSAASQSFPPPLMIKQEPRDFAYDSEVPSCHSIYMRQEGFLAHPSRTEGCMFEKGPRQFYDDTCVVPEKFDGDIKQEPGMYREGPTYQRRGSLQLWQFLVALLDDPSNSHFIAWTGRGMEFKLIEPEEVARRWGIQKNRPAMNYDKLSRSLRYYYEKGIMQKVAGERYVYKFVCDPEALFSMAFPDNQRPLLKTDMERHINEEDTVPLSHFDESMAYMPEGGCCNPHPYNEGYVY
# Procedure, shortened: as §1
# [10] = target: T6, ERF (Homo sapiens, UniProt P50548 1-548)
# T6 sequence: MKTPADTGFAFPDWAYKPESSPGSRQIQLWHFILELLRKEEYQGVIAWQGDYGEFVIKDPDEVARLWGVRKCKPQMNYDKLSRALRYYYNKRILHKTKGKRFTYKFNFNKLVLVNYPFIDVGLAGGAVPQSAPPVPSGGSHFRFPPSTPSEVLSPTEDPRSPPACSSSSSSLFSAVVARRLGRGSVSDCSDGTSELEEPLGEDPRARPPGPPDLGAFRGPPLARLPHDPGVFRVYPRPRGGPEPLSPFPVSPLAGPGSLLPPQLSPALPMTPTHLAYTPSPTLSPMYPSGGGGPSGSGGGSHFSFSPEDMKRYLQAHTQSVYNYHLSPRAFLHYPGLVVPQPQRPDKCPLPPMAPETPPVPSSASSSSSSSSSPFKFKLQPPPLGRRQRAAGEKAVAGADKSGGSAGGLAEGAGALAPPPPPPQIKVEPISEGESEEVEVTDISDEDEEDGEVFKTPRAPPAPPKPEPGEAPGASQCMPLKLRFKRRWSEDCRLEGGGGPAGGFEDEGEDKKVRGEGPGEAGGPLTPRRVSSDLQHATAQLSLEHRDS
# Procedure, shortened: as §1
# [11] = target: T7, ETV3L (Homo sapiens, UniProt Q6ZN32 1-361)
# T7 sequence: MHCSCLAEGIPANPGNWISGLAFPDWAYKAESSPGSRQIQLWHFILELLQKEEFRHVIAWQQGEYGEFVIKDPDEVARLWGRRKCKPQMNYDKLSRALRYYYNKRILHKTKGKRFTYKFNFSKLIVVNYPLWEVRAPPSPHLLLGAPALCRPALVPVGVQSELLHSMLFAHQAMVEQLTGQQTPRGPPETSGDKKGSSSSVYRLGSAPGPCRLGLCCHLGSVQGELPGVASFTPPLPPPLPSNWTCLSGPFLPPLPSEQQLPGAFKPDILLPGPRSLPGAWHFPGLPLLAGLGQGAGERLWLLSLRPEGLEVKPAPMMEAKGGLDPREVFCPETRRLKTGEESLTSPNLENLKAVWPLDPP
# Procedure, shortened: as §1
# [12] = target: T8, ETS2 (Homo sapiens, UniProt P15036 1-469)
# T8 sequence: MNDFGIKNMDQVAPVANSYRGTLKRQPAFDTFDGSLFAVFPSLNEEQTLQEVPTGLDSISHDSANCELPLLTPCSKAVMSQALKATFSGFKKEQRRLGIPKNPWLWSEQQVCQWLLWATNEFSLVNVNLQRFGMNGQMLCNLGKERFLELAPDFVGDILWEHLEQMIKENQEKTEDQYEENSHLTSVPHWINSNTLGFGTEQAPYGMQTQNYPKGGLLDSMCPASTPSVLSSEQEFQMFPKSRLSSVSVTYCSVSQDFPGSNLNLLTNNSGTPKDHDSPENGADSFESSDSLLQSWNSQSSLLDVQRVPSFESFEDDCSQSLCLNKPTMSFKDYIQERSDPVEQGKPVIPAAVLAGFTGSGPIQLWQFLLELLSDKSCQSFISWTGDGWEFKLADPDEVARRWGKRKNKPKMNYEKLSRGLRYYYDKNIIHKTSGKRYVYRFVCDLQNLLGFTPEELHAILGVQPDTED
# Procedure, shortened: as §1
# [13] = target: T9, SPDEF (Homo sapiens, UniProt O95238 1-335)
# T9 sequence: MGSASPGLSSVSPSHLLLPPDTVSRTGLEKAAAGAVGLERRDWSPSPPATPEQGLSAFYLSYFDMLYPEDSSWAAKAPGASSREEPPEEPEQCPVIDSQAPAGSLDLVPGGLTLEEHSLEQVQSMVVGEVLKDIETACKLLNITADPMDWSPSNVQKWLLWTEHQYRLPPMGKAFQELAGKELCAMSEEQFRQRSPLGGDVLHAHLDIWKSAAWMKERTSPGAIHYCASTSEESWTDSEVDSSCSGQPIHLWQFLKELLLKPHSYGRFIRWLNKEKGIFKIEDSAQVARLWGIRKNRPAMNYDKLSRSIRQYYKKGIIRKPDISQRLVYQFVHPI
# Procedure, shortened: as §1
# [14] = target: T10, ETV7 (Homo sapiens, UniProt Q9Y603 1-341)
# T10 sequence: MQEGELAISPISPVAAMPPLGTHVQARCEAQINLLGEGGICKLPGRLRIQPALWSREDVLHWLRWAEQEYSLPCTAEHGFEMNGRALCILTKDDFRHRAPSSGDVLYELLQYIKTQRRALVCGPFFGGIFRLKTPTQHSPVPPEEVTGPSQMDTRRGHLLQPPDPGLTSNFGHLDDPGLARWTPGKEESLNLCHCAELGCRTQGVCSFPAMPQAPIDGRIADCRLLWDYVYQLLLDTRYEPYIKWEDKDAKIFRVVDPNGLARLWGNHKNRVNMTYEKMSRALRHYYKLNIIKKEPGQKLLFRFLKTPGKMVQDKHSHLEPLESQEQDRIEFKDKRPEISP
# Procedure, shortened: as §1
# [15] = target: T11, ELF5 (Homo sapiens, UniProt Q9UKW6-2 1-255)
# T11 sequence: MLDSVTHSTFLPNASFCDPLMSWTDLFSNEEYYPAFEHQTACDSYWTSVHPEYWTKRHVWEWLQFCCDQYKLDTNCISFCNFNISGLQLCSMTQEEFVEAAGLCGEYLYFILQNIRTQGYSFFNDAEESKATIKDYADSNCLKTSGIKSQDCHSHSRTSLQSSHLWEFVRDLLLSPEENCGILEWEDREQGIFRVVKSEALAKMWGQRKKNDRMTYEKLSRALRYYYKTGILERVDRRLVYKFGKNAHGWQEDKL
# Procedure, shortened: as §1
# [16] = target: T12, ETV3 (Homo sapiens, UniProt P41162-2 1-143)
# T12 sequence: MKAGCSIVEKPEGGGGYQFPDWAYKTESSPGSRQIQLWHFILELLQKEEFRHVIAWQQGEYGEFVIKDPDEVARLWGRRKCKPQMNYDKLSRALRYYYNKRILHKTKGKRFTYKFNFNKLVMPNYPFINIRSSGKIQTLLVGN
# Procedure, shortened: as §1
# [17] = target: ETV6 (Homo sapiens, UniProt P41212 1-452)
# Chain of ETV6 (P41212 whole entry): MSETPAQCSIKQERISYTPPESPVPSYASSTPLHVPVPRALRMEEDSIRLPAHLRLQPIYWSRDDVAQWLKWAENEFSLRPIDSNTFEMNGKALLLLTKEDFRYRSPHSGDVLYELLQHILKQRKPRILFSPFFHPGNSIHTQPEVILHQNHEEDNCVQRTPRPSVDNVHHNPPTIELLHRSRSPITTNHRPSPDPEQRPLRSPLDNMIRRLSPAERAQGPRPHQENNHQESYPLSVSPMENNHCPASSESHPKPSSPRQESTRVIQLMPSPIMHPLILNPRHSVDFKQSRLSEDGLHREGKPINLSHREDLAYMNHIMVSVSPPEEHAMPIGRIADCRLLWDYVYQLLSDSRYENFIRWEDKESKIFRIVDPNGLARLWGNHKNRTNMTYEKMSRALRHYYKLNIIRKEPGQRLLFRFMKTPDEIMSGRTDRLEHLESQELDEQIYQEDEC
# Procedure, shortened: as §1
sequence,measurement,setting,value
CTCAGT,binding signal,[1],"1.12 fold enrichment (6-mer frequency, TF over GST control)"
same,binding signal,[2],"1.14 fold enrichment (6-mer frequency, TF over GST control)"
same,binding signal,[3],"1.24 fold enrichment (6-mer frequency, TF over GST control)"
same,binding signal,[4],"1.21 fold enrichment (6-mer frequency, TF over GST control)"
same,binding signal,[5],"1.19 fold enrichment (6-mer frequency, TF over GST control)"
same,binding signal,[6],"1.2 fold enrichment (6-mer frequency, TF over GST control)"
same,binding signal,[7],"1.35 fold enrichment (6-mer frequency, TF over GST control)"
same,binding signal,[8],"1.08 fold enrichment (6-mer frequency, TF over GST control)"
same,binding signal,[9],"1.12 fold enrichment (6-mer frequency, TF over GST control)"
same,binding signal,[10],"1.11 fold enrichment (6-mer frequency, TF over GST control)"
same,binding signal,[11],"1.18 fold enrichment (6-mer frequency, TF over GST control)"
same,binding signal,[12],"1.1 fold enrichment (6-mer frequency, TF over GST control)"
same,binding signal,[13],"1.06 fold enrichment (6-mer frequency, TF over GST control)"
same,binding signal,[14],"1.12 fold enrichment (6-mer frequency, TF over GST control)"
same,binding signal,[15],"1.09 fold enrichment (6-mer frequency, TF over GST control)"
same,binding signal,[16],"1.24 fold enrichment (6-mer frequency, TF over GST control)"
same,binding signal,[17],"1.08 fold enrichment (6-mer frequency, TF over GST control)"
